Columns and labels:
[1] = biological target: T1, Aspartate--tRNA(Asp/Asn) ligase (Mycobacterium tuberculosis (strain ATCC 25618 / H37Rv)) (UniProt P9WFW3); assay: Assay for Asp RNA synthetase-1 from Mycobacterium tuberculosis; format: functional; design: scale not given: direction of the effect not stated beside the values; details: 30 µM; also: in the data most compounds retested in dose-response had high values
T1 sequence (whole entry): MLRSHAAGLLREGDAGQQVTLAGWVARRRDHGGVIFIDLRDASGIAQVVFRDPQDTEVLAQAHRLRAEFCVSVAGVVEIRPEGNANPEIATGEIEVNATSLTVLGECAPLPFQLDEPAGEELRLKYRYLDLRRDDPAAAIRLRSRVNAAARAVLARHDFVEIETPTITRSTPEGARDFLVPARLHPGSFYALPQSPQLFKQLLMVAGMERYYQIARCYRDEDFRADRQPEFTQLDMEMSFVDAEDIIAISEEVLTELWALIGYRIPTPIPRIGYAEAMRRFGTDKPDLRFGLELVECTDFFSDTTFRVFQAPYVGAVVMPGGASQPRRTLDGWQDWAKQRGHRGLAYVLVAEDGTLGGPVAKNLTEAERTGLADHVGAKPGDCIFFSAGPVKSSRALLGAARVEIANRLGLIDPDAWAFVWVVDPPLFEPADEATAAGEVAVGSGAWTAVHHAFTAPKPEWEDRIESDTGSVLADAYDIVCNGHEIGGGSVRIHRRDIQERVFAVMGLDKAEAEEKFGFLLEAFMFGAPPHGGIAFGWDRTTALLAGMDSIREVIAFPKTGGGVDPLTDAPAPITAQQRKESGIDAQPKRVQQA

[2] = biological target: Shiga toxin 2 (Escherichia coli O157:H7) (UniProt P09385+P09386); assay: E. coli 0.157:H7 Shiga Toxin SOP - stx2 screening assay; format: functional; design: scale not given: direction of the effect not stated beside the values; details: 30 µM

SMILES: O=C(N[C@@H]1CN(Cc2ccc3c(c2)OCO3)[C@@H]2CCCO[C@@H]21)C1CC1
- Percent Effect [1]: 5.97%
- Percent Effect [2]: 9.3%

SMILES: Cc1cccc(CN2CCc3ncnc(C)c3CC2)n1
- Percent Effect [1]: -0.616%
- Percent Effect [2]: -16.2%

SMILES: c1cnc(N2C[C@H]3CCN(c4cccnc4)C[C@H]3C2)nc1
- Percent Effect [1]: -2.01%
- Percent Effect [2]: -9.94%

SMILES: Cc1noc([C@@H]2CCCN2C(=O)C2CCN(C(=O)C3CCC3)CC2)n1
- Percent Effect [1]: 6.9%
- Percent Effect [2]: -35.4%

SMILES: Cc1cc(C2CCCN2C(=O)c2cc3c(s2)CCC3)on1 (configuration not stated)
- Percent Effect [1]: -0.678%
- Percent Effect [2]: 5.77%

SMILES: O=c1cc(CN2CCCC(CCc3c(F)cccc3F)C2)[nH]c(=O)[nH]1 (configuration not stated)
- Percent Effect [1]: 3.07%
- Percent Effect [2]: -12.7%

SMILES: CC(=O)NCc1ccc(C(=O)N2CCCCC2Cn2cccn2)o1 (configuration not stated)
- Percent Effect [1]: 0.175%
- Percent Effect [2]: -2.7%

SMILES: O=C(CCc1ccc(=O)[nH]n1)N1CCCC(COc2ccc(F)cc2)C1 (configuration not stated)
- Percent Effect [1]: 3.84%
- Percent Effect [2]: 6.15%

SMILES: CCc1nc(CN(C)C2CCN(Cc3cnc(C)cn3)C2)no1 (configuration not stated)
- Percent Effect [1]: 1.14%
- Percent Effect [2]: -48.2%

SMILES: COc1c(C)cnc(CN2CCCCC2Cn2nc(C)nc2C)c1C (configuration not stated)
- Percent Effect [1]: -2.54%
- Percent Effect [2]: -21.3%

SMILES: Cc1ccc(CN2CCc3ncnc(C4CC4)c3CC2)s1
- Percent Effect [1]: 9.9%
- Percent Effect [2]: -8.76%

SMILES: CS(=O)(=O)N1CCCC12CCCN(S(=O)(=O)c1ccc(F)cc1)C2 (configuration not stated)
- Percent Effect [1]: -6.05%
- Percent Effect [2]: 7.82%

SMILES: Cc1cnn(C2CCCN(C(=O)c3cc(C4CC4)on3)C2)c1 (configuration not stated)
- Percent Effect [1]: -1.95%
- Percent Effect [2]: 14.5%

SMILES: CN1CC(=O)N(c2cnn(C)c2)CC12CCN(C(=O)c1ccsc1)C2 (configuration not stated)
- Percent Effect [1]: 0.595%
- Percent Effect [2]: -1.99%

SMILES: Cc1nc(-c2ccccc2)n(CC(=O)N(C(C)C)C(C)C)n1
- Percent Effect [1]: 4.15%
- Percent Effect [2]: 23.2%

SMILES: NC(=O)Nc1cccc(Oc2ccccn2)c1
- Percent Effect [1]: -2.58%
- Percent Effect [2]: -11.9%

SMILES: Cc1noc([C@H]2C[C@H]3OCC[C@H]3N(S(=O)(=O)C3CC3)C2)n1
- Percent Effect [1]: 0.456%
- Percent Effect [2]: 19.9%

SMILES: Cc1ncc2c(n1)CN(CC(=O)Nc1nncs1)CC2
- Percent Effect [1]: -3.23%
- Percent Effect [2]: -20.4%

SMILES: Cc1cccc(OCCC(=O)N2CCCN(C(N)=O)CC2)c1C
- Percent Effect [1]: 0.542%
- Percent Effect [2]: 7.91%

SMILES: O=C(NCC1CC1)C1CCC2(CCN(C(=O)c3ccccn3)CC2)O1 (configuration not stated)
- Percent Effect [1]: -1.39%
- Percent Effect [2]: 1.47%

SMILES: Cc1nc(C)n(CC2CCCN(c3ncnc4ccsc34)C2)n1 (configuration not stated)
- Percent Effect [1]: 0.756%
- Percent Effect [2]: 28.8%

SMILES: CCCN(CC)C(=O)c1cc2c(c3ccccc3n2C)n1C(=O)N(C)C
- Percent Effect [1]: 6.03%
- Percent Effect [2]: 2.44%

SMILES: COC(=O)C(NC(=O)C(C)C)c1cc(F)ccc1F (configuration not stated)
- Percent Effect [1]: -0.455%
- Percent Effect [2]: 15.2%

SMILES: Cc1ccc(C(=O)NCCCNS(C)(=O)=O)c(=O)[nH]1
- Percent Effect [1]: -3.45%
- Percent Effect [2]: -17.7%

SMILES: CN(Cc1ccncc1)C(=O)Nc1cnn(CC2CCCO2)c1 (configuration not stated)
- Percent Effect [1]: 2.49%
- Percent Effect [2]: -5.44%

SMILES: CCn1cc(CN(C)S(=O)(=O)c2cc(Cl)ccc2Cl)cn1
- Percent Effect [1]: -5.08%
- Percent Effect [2]: -51.4%

SMILES: CC(C)NC(=O)c1ccc2c(c1)nc1n2CCN(C(C)C)C1
- Percent Effect [1]: -0.435%
- Percent Effect [2]: -61.8%

SMILES: c1csc(-c2nc(CN3CCOC(Cn4cccn4)C3)co2)c1 (configuration not stated)
- Percent Effect [1]: 9.95%
- Percent Effect [2]: 13.2%

SMILES: Cc1nc(C(C)(C)NC(=O)Nc2ccccc2)no1
- Percent Effect [1]: 0.805%
- Percent Effect [2]: -0.789%

SMILES: O=C(NCc1cccs1)C1CN(C(=O)c2cccs2)CC12CCOCC2 (configuration not stated)
- Percent Effect [1]: 6.61%
- Percent Effect [2]: 5.39%

SMILES: CS(=O)(=O)NCc1cc2n(n1)CCCN(Cc1nc3ccccc3[nH]1)C2
- Percent Effect [1]: -3.96%
- Percent Effect [2]: 22.6%

SMILES: Cc1ncc2c(n1)CN(Cc1noc(C3CC3)n1)CC2
- Percent Effect [1]: 0.182%
- Percent Effect [2]: -46.9%

SMILES: O=C(c1cnccn1)N1CCN(Cc2ccncc2)c2ncccc2C1
- Percent Effect [1]: 0.815%
- Percent Effect [2]: -1.31%

SMILES: Cc1cc(C)c(CNC(=O)NCCOc2ccc3c(c2)CCC3)c(=O)[nH]1
- Percent Effect [1]: -2.17%
- Percent Effect [2]: 15%

SMILES: NC(=O)CN1CCC(NC(=O)Nc2nccs2)CC1
- Percent Effect [1]: -4.06%
- Percent Effect [2]: -29.4%

SMILES: O=C(c1n[nH]c(=O)c2ccccc12)N1CCCCC1c1ccn[nH]1 (configuration not stated)
- Percent Effect [1]: -1.09%
- Percent Effect [2]: 17.2%

SMILES: CCC(CNC(=O)Nc1cnn(CC)c1)N1CCCC1 (configuration not stated)
- Percent Effect [1]: -2.08%
- Percent Effect [2]: 1.4%

SMILES: Cc1nc(N2CCOCC2)nc2c1CCN(Cc1cccnc1)CC2
- Percent Effect [1]: 2.91%
- Percent Effect [2]: -7%

SMILES: CC(C)(C)c1cnc(CN2CCCC2Cn2cccn2)o1 (configuration not stated)
- Percent Effect [1]: -3.34%
- Percent Effect [2]: 0.322%

SMILES: NC(=O)c1ccc(S(=O)(=O)NC(=O)COc2ccc3c(c2)CCC3)cc1
- Percent Effect [1]: -2.01%
- Percent Effect [2]: 13.5%

SMILES: Cc1ccc(CNCc2nnc3n2CC(C(F)(F)F)CC3)cc1 (configuration not stated)
- Percent Effect [1]: -6.08%
- Percent Effect [2]: -16%

SMILES: CN(CCc1ccccc1)Cc1cc(C(=O)N2CCCC2(C)C)no1
- Percent Effect [1]: 0.433%
- Percent Effect [2]: -34.7%

SMILES: CCCNC(=O)CSc1nnc2[nH]c(=O)cc(CC)n12
- Percent Effect [1]: -6.58%
- Percent Effect [2]: -11.3%

SMILES: COCC1c2c(cnn2CC2CC2)CCN1Cc1nccs1 (configuration not stated)
- Percent Effect [1]: 0.524%
- Percent Effect [2]: -52.1%

SMILES: CCN(Cc1ccco1)C(=O)Nc1cc(C(F)(F)F)c[nH]c1=O
- Percent Effect [1]: 3.71%
- Percent Effect [2]: 34.2%

SMILES: Cc1nc(C)n(CC2CCCN(CCC(=O)N3CCCCC3)C2)n1 (configuration not stated)
- Percent Effect [1]: -1.61%
- Percent Effect [2]: 13.6%
